MARV entry inh: Marburg virus entry inhibition; Potency, µM (highest dose often 49.2 µM), inactives show top-dose activity change, negative = inhibition, most hits filed as inhibitors; Marburg virus pseudotype entry/binding inhibition, cell-based; 18,000 compounds, 6.5% hits
Lassa entry: inhibitors of Lassa virus binding or entry into cells; Lassa virus pseudotyped entry inhibition, cell-based qHTS; Potency, µM (titrated, usually from 49.2 µM), for inactives: at the top dose activity change, negative = inhibition, most hits filed as inhibitors; 18,000 compounds, 4.1% hits; AID 720533
Active calls of the source: *; u = inconclusive; x = no result given; ! = repeats disagree; [ ] = another dose, or the depositor's remark. Only some compounds are listed: those with a hit (about 8% of all), similar ones and a draw of the others. Calls come from the whole dose curve; tested in HEK293 cells. % is set by controls: 0 for no effect and ±100 for the full control effect; potency is the fitted concentration of half-maximal effect.

SMILES | MARV entry inh | Lassa entry
CCOC(=O)C1=CN(CCC=C(C)C)C(=O)NC1c1ccccc1 (configuration not stated) | 7.1%[8.59 µM] | -15.7%[8.59 µM]
CCCCC/C=C\C/C=C\C/C=C\C/C=C\CCCC(=O)N(Cc1ccc(O)c(Cl)c1)Cc1ccc(O)c(Cl)c1 | u | 0.0794µM*
C=CCN1C[C@H](C(=O)N(CCCN(C)C)C(=O)NCC)C[C@@H]2c3cccc4[nH]cc(c34)C[C@H]21 | 7.94µM* | -11.8%
Cc1cc2c(c(=O)o1)[C@H]1O[C@](c3ccsc3)(Cc3c1ccc1ccccc31)O2 | u | 13.2%[8.59 µM]
CC1=C(/C=C/C(C)=C/C=C/C(C)=C/C=C/C=C(C)/C=C/C=C(C)/C=C/C2=C(C)C[C@@H](O)CC2(C)C)C(C)(C)C[C@H](O)C1 | 8.6% | 28.2µM*
C[C@H]1O[C@@H](O[C@H]2[C@@H](O)C[C@H](O[C@H]3[C@@H](O)C[C@H](O[C@H]4CC[C@@]5(C)[C@H](CC[C@@H]6[C@@H]5C[C@@H](O)[C@]5(C)[C@@H](C7=CC(=O)OC7)CC[C@]65O)C4)O[C@@H]3C)O[C@@H]2C)C[C@H](O)[C@@H]1O | u | 3.98µM*
CC[C@H](C)[C@@H]1NC(=O)[C@@H]2CSCCS(=O)(=O)N2C1=O | 19.3% | 5.5%
COc1cc(OC)c2nc(-c3cc4c(c(OC)c3)OCCN(Cc3cn(C)nc3C)C4)cc(C)c2c1 | -30.3% | u
COC(=O)C1=C(C)N(Cc2ccccc2)C(=NCc2cc(OC)c(OC)c(OC)c2)NC1c1cccc(F)c1 (configuration not stated) | -16.7%[8.59 µM] | x
Cc1cccc(CNc2ncnc3ccc(-c4ccccc4CN(C)C)cc23)c1 | 10µM* | u
CCCCCCCC=CC1=CC2(C)CC1(C)C(CCCCCCC)CC2=O (configuration not stated) | u | 4.2%[8.59 µM]
C/C=C/c1ccc(OC)cc1 | 15.8% | -3.2%
COC1=CC(=O)C(O)=C/C1=C\C=C\c1ccccc1 | 15.8µM* | -24.8%
C[C@]12CC[C@@H]3c4ccc(O)cc4CC[C@H]3[C@@H]1CCC2=O | 16.5% | 31.6µM*!
O=C(Nc1ccc(Cl)c(Cl)c1)C1CC1 | 5.6% | -9.1%
CC(=O)OC[C@H]1O[C@H](c2ccc(C(C)=O)cc2)C=C[C@H]1OC(C)=O | 1.7%[8.59 µM] | -11.5%[8.59 µM]
NC(Cc1ccccc1)C(=O)O (configuration not stated) | -5.5% | 4.7%
NCCCCCCCCCCNS(=O)(=O)c1cccc2c(Cl)cccc12 | 9.5% | u
CS(=O)(=O)CCNCc1nc(-c2ccc3ncnc(Nc4ccc(OCc5cccc(C(F)(F)F)c5)cc4)c3c2)cs1 | -16.2% | -17.6%
C[C@H]1[C@@H](C(=O)N2CCCC2)CC(=NOCc2ccccc2)C(=NOCc2ccccc2)C[C@H]1c1ccccc1 | -29.4%[8.59 µM] | x
O=C1[C@@H]2CSCCS(=O)(=O)N2C(=O)N1c1cccc2ccccc12 | 25.4% | 32.6%
Fc1ccc([C@@H]2CCNC[C@H]2COc2ccc3c(c2)OCO3)cc1 | 5.62µM* | u
CC(C)[C@@]1(NC(=O)[C@@H]2C[C@H]3c4cccc5[nH]cc(c45)C[C@@H]3N(C)C2)O[C@]2(O)[C@H]3CCCN3C(=O)[C@H](Cc3ccccc3)N2C1=O | u | 1.2%[17.8 µM]
CC(C)C1C(=O)N(Cc2cn(CC3CCCCC3)nn2)CCS(=O)(=O)N1Cc1ccc(-c2ccc(F)nc2)cc1 (configuration not stated) | u | 19.9µM*
COC(=O)N[C@@H](c1cccs1)C(C(C)=O)C(=O)OC (some centres not stated) | -12.2%[8.59 µM] | -11.1%[8.59 µM]
SMILES | MARV entry inh | Lassa entry
CC1(C)C(=O)C=C[C@@]2(C)C1=C(O)C(=O)[C@@]1(C)C2CC[C@@]2(C)C(c3ccoc3)C[C@H]3O[C@@]321 (some centres not stated) | 5.01µM* | 11.2µM*
CCC1(C2CCN(Cc3ccccc3Cl)CC2)NC(=O)N(CC2COc3ccccc3O2)C1=O (configuration not stated) | u | -8.9%
C=CCN(C)C1=NC(c2ccccc2)C(C(=O)OC)=C(C)N1CCOC (configuration not stated) | 3.8%[8.59 µM] | -2.3%[8.59 µM]
NC[C@@H]1O[C@H](C23CC4CC(CC(C4)C2)C3)Cc2c1ccc(O)c2O | 12.6µM* | u
Cc1ccc([S+](=O)([O-])N[C@@H]2COC(=O)CC=C[C@H](C)COC(=O)N[C@@H](C)C(=O)CC=C[C@H]2C)cc1 | 11.3%[8.59 µM] | -27.3%[8.59 µM]
COC(=O)N[C@@H](c1cccc(C)c1)[C@]1(C(=O)OC)CCCC1=O | u | 11.2%[8.59 µM]
Cc1cc(C(=O)Nc2cccc(-c3nc(CNC(=O)c4ccccc4C(F)(F)F)c(C)o3)c2)c(C)o1 | -28.0% | u
COc1cc2c(c(OC)c1OC)C(c1ccc3c(c1)OCO3)CC(=O)O2 (configuration not stated) | 53.5% | -4.2%
COC(=O)c1c(C(=O)OC)c2c3ccccc3cc(-c3ccccc3)n2c1C(=O)OC | -23.4%[8.59 µM] | -14.8%[8.59 µM]
